Test results: PubChem BioAssay
Inconclusive results are not listed. Active and inactive are the calls of the source.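 The calls were made as follows, unless noted: active = RAM network inhibition above 8.4% in each of two replicates, 3 SD over the compound average; inconclusive = above 8.4% inhibition in only one replicate; inactive = 8.4% inhibition or less in each replicate.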

Assays:
[1] = reducers of endogenous Her2 protein level, primary screen, SKBR3 breast tumor cells, AlphaScreen, ATP viability (AID 461;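 active = Her2 level under about 52% in both replicate screens, with viability over 70% of control, limit read from the data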;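 as to Her2 level: lower value means less Her2 protein in the cells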;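 as to viability: percent of carrier control wells set as 100% viability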); details: 18-24 h, measured here: SKBR3 viability, ATP luminescence, at 10 µM
[2] = biological target: Receptor tyrosine-protein kinase erbB-2 (Homo sapiens) (UniProt P04626); assay: as above; details: 18-24 h, at 10 µM, stronger effect = lower value
[3] = SK-BR-3 cell growth inhibitors, pilot screen, 24 h, human (AID 572;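 active = viability at or below 10% of carrier control in both of two separate runs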;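 also: compound exposure lasted between 18 and 24 h rather than exactly 24 h; 100% = carrier-treated control wells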); details: SK-BR-3 viability, CellTiter-Glo luminescence, at 10 µM, stronger effect = lower value
[4] = HUVEC growth inhibition – cell-based, human, primary screen (AID 575;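 active = viability at or below 30% in both replicate assays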;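 also: 100% = median of untreated cell wells with 0.1% DMSO on each plate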); details: HUVEC proliferation, CellTiter-Glo luminescence, 72 h; at 10 µM; stronger effect = lower value
[5] = growth inhibitors of H69AR lung tumor, primary screen, human, duplicate replicates (AID 580;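 active = viability at or under a set limit in both replicates, limit being median viability minus 3 SD, cut at about 48% in these data, passing the limit was not always enough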;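 also: 100% = mean luminescence of untreated wells and 0% = no signal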); details: H69AR lung tumor cells viability, ATP luminescence, 72 h; at 10 µM; stronger effect = lower value
[6] = reversal of MRP1-mediated doxorubicin resistance, pilot screen, H69AR cells, doxorubicin co-treatment (AID 601;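 active = viability loss from added drug above about 55%, and viability with drug at most 40%, in both replicates, limit read from the data, passing the limit was not always enough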); details: CellTiter-Glo, 72 h, at 10 µM; for differential viability (reversal): stronger effect = higher value
[7] = 384-well plate pilot, post-Golgi transport modulator project, inhibition of yeast transport mutant growth (AID 636; in the data active = inhibition above about 31%); details: absorbance 615 nm, about 18 h, stronger effect = higher value
[8] = growth suppression of yeast trafficking mutant, preliminary HTS, modulators of trafficking downstream of Golgi apparatus project, 1536-format plate, OD 615 nm (AID 637; in the data active = inhibition above about 30%); details: yeast transport mutant growth, absorbance 615 nm, 18 h; stronger effect = higher value
[9] = OD615 S. cerevisiae growth inhibition, permissive medium, pilot counter-assay, permissive growth control for S. cerevisiae lifespan shortening project (AID 705;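 active = growth inhibition above 25% in both replicates, a cutoff set 3 SD above the mean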); details: OD615, 24 h, at 10 µM, stronger effect = higher value
[10] = Restrictive medium S. cerevisiae growth inhibition, OD615, pilot screen of yeast lifespan reduction project, restrictive growth control (AID 706;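 active = growth inhibition above a set limit, 3 SD over mean compound inhibition, in both replicates, cut at about 43% in these data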;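 also: modified DeaD lifespan yeast strain shifted to restrictive glucose medium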); details: OD615, 48 h, at 10 µM, stronger effect = higher value
[11] = viability gain of MRP-1-high H69AR cells under doxorubicin, pilot screen, MRP-1 activator project, CellTiter-Glo, duplicate (AID 807;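 active = viability increase at or above a cutoff of the median across tested compounds plus 3 SD, cut at about 8.5% in these data, passing the limit was not always enough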;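 also: compound pretreatment 18-22 h then 72 h combined with doxorubicin; 0% = doxorubicin alone and 100% = vehicle without doxorubicin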); details: H69AR viability with doxorubicin, CellTiter-Glo luminescence; at 10 µM; stronger effect = higher value
[12] = growth suppression of beta-catenin knockout HCT116, pilot screen, human colon tumor cells (AID 823;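 active = cell viability at or below a set limit in both duplicate runs, the limit being the all-compound median minus 4 SD, cut at about 23% in these data, passing the limit was not always enough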;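 also: 0% = wells killed by 20 µM Hyamine and 100% = untreated DMSO cell wells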); details: CellTiter-Glo, 60 h, at 10 µM, stronger effect = lower value
[13] = growth suppression of PTEN-deleted HCT116, pilot screen, cell-based, HCT116 clonal line, CellTiter-Glo (AID 824;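 active = viability at or below 27.92% in each of two runs, the all-compound median minus 4 SD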;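 also: 0% = 20 µM Hyamine control and 100% = vehicle cell control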); details: 60 h, at 10 µM, stronger effect = lower value
[14] = inhibitors of the yeast RAM network, pilot screen, dse1pr::URA3 reporter, 5-FOA selection (AID 869;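 active = inhibition over a set limit, the all-compound mean plus 3 SD, in both replicate runs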;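 also: 0% = DMSO wells with no growth and 100% = 10 µM 1-NA-PP1 with full growth; RAM network block rescues cells from 5-FOA so hits raise OD615 growth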); details: S. cerevisiae dse1pr::URA3 5-FOA growth, OD615, 2 d; at 10 µM; stronger effect = higher value; strain carries analog-sensitive mutant Cbk1 kinase
[15] = RAM signaling pathway blockade in yeast – S. cerevisiae, Pdr1DBD-CYC8 efflux-inhibited sensitized strain, primary screen (AID 1298);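 also: 0% = DMSO untreated cells without growth and 100% = 10 µM 1-NA-PP1 full growth; higher means more yeast growth rescued from 5-FOA killing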; details: S. cerevisiae cbk1-as DSE1-URA3 strain, 5-FOA growth OD615, 2 d; at 50 µM; stronger effect = higher value
[16] = H69AR cells + 2 uM doxorubicin, measured here: viability with 2 uM doxorubicin, stronger effect = lower value
[17] = H69AR cells, compound alone cytotoxicity

Receptor tyrosine-protein kinase erbB-2 (Homo sapiens), sequence (P04626 whole entry, looked up): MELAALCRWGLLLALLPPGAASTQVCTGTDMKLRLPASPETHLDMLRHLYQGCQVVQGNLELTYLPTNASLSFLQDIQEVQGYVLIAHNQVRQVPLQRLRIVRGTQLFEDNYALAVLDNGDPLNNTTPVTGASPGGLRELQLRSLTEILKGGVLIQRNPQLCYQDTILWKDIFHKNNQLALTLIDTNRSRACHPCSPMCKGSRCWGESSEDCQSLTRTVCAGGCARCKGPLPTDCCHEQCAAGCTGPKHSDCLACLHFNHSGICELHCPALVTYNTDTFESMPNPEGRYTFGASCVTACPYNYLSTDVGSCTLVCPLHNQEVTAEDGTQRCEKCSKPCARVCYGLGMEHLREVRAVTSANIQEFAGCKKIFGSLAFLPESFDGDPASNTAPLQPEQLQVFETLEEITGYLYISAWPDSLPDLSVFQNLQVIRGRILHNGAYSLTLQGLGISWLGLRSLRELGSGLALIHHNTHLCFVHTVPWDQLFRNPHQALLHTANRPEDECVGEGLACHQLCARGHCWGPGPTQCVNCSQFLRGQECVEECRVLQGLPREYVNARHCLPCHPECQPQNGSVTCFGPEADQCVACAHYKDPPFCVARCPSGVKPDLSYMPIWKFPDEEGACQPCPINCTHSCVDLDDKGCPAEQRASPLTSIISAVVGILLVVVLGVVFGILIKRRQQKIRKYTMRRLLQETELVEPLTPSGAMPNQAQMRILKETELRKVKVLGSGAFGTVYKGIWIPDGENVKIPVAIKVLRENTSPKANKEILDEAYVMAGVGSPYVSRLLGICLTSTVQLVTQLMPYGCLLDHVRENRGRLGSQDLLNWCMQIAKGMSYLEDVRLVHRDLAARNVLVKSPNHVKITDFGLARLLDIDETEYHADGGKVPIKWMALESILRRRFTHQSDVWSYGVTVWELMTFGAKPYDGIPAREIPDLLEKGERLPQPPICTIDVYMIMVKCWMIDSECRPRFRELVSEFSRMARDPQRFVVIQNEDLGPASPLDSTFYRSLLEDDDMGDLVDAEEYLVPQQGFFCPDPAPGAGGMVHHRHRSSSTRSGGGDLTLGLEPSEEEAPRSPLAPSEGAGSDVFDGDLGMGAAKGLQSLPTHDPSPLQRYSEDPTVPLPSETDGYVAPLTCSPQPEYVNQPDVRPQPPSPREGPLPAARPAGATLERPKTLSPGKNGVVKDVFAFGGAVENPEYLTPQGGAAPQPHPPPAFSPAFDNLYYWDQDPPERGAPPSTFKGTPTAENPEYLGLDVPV

Structure (SMILES) | viability [1] | Her2 level [2] | viability [3] | viability [4] | viability [5] | differential viability (reversal) ([6]; H69AR cells + 2 uM doxorubicin) | viability [6, 16] | viability [6, 17] | inhibition [7] | inhibition [8] | growth inhibition [9] | growth inhibition [10] | viability increase [11] | viability [12] | viability [13] | inhibition [14] | RAM network inhibition [15]
Oc1ccc(-c2n[nH]c(=S)n2Cc2ccccc2)cc1 | 90.5% | 120% (inactive) | 90.5% (inactive) | 112% (inactive) | 105% (inactive) | 2.54% (inactive) | 102% | 105% | 5.45% (inactive) | -2.83% (inactive) | 5.8% (inactive) | -5.84% (inactive) | -1.84% (inactive) | 101% (inactive) | 91.2% (inactive) | 0.655% (inactive) | -0.9% (inactive)
CCOC(=O)C1=C(C)NC(=O)NC1c1ccc(OCCO)c(OC)c1 (stereo not drawn) | 92.5% | 85% (inactive) | 92.5% (inactive) | 96.6% (inactive) | 92.1% (inactive) | -1.96% (inactive) | 94.1% | 92.1% | -6.08% (inactive) | -2.3% (inactive) | 1.63% (inactive) | 1.81% (inactive) | -1.65% (inactive) | 102% (inactive) | 100% (inactive) | 1.9% (inactive) | -1.29% (inactive)
CCOc1cc(C2NC(=O)NC(O)(C(F)(F)F)C2C(=O)c2ccccc2)ccc1OC (stereo not drawn) | 108% | 110% (inactive) | 108% (inactive) | 104% (inactive) | 102% (inactive) | 5.23% (inactive) | 96.6% | 102% | -4.46% (inactive) | -8.2% (inactive) | -0.49% (inactive) | 19.4% (inactive) | -0.8% (inactive) | 109% (inactive) | 97.8% (inactive) | 0.24% (inactive) | 0.2% (inactive)
c1ccc(-c2cn3cccnc3n2)cc1 | 118% | 88.5% (inactive) | 118% (inactive) | 106% (inactive) | 101% (inactive) | 10.5% (inactive) | 90.4% | 101% | -6.45% (inactive) | -0.73% (inactive) | -10.6% (inactive) | -27% (inactive) | 0.59% (inactive) | 110% (inactive) | 100% (inactive) | 3.13% (inactive) | 1.13% (inactive)
CCCCc1ccc(NC(=O)C2CCCO2)cc1 (stereo not drawn) | 92% | 122% (inactive) | 92% (inactive) | 93.5% (inactive) | 103% (inactive) | 20.8% (inactive) | 82.2% | 103% | -4.87% (inactive) | -5.33% (inactive) | 2.46% (inactive) | 2.07% (inactive) | 2.53% (inactive) | 100% (inactive) | 94.5% (inactive) | 1.05% (inactive) | 3.17% (inactive)
COc1ccc2c(c1)CCc1cc(C(=O)N3CCN(c4ccc(N5CCOCC5)nn4)CC3)sc1-2 | 93.5% | 79% (inactive) | 93.5% (inactive) | 98.4% (inactive) | 63.7% (inactive) | -11.4% (inactive) | 75.1% | 63.7% | -3.08% (inactive) | 0.33% (inactive) | 3.63% (inactive) | 3.83% (inactive) | -1.37% (inactive) | 60.4% (inactive) | 59% (inactive) | 0.905% (inactive) | 0.73% (inactive)
COc1ccc(-c2nc(CS(=O)CC(=O)NCc3ccccn3)c(C)o2)cc1 (stereo not drawn) | 103% | 92.5% (inactive) | 103% (inactive) | 92.9% (inactive) | 92.9% (inactive) | 8.14% (inactive) | 84.8% | 92.9% | -3.47% (inactive) | -2.46% (inactive) | -3.15% (inactive) | 18% (inactive) | -1.58% (inactive) | 95.9% (inactive) | 98.5% (inactive) | 1.57% (inactive) | 5.75% (inactive)
Cc1nnc(NC(=O)CSc2nc3c(c(=O)n2C)SC(C)C3)s1 (stereo not drawn) | 89% | 80% (inactive) | 89% (inactive) | 79.4% (inactive) | 84.8% (inactive) | 4.81% (inactive) | 80% | 84.8% | -6.27% (inactive) | 4.17% (inactive) | -11.1% (inactive) | -18.2% (inactive) | 0.31% (inactive) | 104% (inactive) | 99.6% (inactive) | 2.09% (inactive) | 9.95% (inactive)
C=C(C)Cn1c(-c2ccccc2)nc2ccccc21 | 80% | 102% (inactive) | 80% (inactive) | 117% (inactive) | 96.1% (inactive) | 0.815% (inactive) | 95.3% | 96.1% | -2.8% (inactive) | -1.45% (inactive) | -10.1% (inactive) | -9.65% (inactive) | -1.92% (inactive) | 80.2% (inactive) | 87.8% (inactive) | 1% (inactive) | 5.93% (inactive)
